Test results from PubChem BioAssay (NCATS).
Records with an inconclusive call do not appear. Active and inactive are the calls of the source. Unless noted, calls come from the whole dose curve; as a rule, active = well fitted curve in either direction with a large enough effect (not every such curve was filed as active); inconclusive = small, poorly fitted or top-dose-only effect, or another doubt; inactive = flat fitted curve, though single readings scatter.

Key:
[1] = target: Lysosomal acid glucosylceramidase (Homo sapiens) (UniProt P04062); experiment: Glucocerebrosidase-p2 (AID 348; in the data active = potency below about 10 µM; note: potency is the fitted concentration of half-maximal effect); conditions: purified GBA, blue fluorogenic substrate, 40 min
Sequence of Lysosomal acid glucosylceramidase (Homo sapiens) (P04062 whole entry, looked up): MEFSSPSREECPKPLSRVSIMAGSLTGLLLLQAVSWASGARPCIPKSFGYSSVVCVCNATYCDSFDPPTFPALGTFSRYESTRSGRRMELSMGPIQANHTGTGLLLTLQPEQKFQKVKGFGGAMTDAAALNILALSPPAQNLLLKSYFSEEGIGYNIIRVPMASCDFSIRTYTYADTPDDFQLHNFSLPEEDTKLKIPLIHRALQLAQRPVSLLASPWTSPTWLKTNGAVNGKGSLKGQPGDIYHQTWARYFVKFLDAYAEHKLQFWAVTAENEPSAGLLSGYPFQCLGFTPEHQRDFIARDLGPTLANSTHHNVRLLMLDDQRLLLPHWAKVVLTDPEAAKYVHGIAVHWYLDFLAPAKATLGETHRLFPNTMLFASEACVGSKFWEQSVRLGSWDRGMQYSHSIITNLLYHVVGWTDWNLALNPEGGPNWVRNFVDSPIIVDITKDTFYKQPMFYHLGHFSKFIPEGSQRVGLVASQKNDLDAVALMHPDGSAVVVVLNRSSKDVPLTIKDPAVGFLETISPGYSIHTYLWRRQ
Method in brief: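 Normal human glucocerebrosidase (0.2 nM) with blue fluorogenic substrate (80 uM final) in citrate/phosphate pH 5.9 with 10mM sodium taurocholate, 0.01% tween-20; 40 min RT, NaOH/glycine stop; fluorescence Ex 365/Em 440; AC50 from a titration from 0.6 nM upwards.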

[2] = AP1 Signaling Pathway (AID 357);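 note: ME-180 reporter cells stimulated with EGF at its EC50 level; % is set by controls: 0 for no effect and ±100 for the full control effect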
Method in brief: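 In this screen, ME-180 cells in Opti-MEM with 0.5% dialyzed FBS received EC50 EGF and compound titrations for 5 h. AP-1 reporter beta-lactamase was detected via CCF4 ratio, giving AC50 for positive and negative modulators.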

[3] = target: Cytochrome P450 1A2 (Homo sapiens) (UniProt P05177); experiment: p450-cyp1a2 (AID 410; calls by dose curve; note: potency is the fitted concentration of half-maximal effect;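 for activity change, negative = inhibition: -100% = full effect of reference inhibitor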)
Sequence of Cytochrome P450 1A2 (Homo sapiens) (P05177 whole entry, looked up): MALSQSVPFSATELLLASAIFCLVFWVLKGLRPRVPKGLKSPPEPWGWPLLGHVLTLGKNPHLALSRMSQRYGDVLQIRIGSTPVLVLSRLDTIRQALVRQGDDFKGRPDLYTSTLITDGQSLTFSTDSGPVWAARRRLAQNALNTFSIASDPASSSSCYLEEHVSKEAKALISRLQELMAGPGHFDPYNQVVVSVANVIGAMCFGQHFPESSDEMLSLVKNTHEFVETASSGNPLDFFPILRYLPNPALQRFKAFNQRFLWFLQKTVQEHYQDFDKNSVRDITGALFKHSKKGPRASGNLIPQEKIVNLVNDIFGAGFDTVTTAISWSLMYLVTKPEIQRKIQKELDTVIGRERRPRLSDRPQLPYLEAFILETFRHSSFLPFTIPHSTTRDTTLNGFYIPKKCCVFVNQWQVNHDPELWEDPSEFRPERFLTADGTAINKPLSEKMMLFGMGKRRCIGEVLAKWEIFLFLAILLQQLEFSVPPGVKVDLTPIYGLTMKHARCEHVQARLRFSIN
Method in brief: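 Read-out is luminescence from luciferin produced by CYP1A2 demethylation of Luciferin-ME (100uM, at Km). Detection reagent stopped the 60 min NADPH-dependent reaction; signals were normalized to 57 uM furafylline.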

[4] = Stat Signaling Pathway (AID 446);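 note: ME-180 cervical cancer cells given 40 pM IL-6 alongside compound; SIE-controlled beta-lactamase reporter measured as 460/530 nm FRET emission ratio; % is set by controls: 0 for no effect and ±100 for the full control effect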
Method in brief: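 Overnight-plated ME-180 cells bearing a STAT Inducible Element beta-lactamase reporter; 5 h co-exposure to compound and 40 pM IL-6; values normalized to 300 pM IL-6 and 125 nM JAK inhibitor controls.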

[5] = target: Glucocorticoid receptor (Homo sapiens) (UniProt P04150); experiment: GR-EFC Redistribution (AID 451; calls by dose curve; note: potency is the fitted concentration of half-maximal effect); conditions: CHO-K1 GR-EFC translocation, beta-gal luminescence, 2 h
Sequence of Glucocorticoid receptor (Homo sapiens) (P04150 whole entry, looked up, the tested form may be a part): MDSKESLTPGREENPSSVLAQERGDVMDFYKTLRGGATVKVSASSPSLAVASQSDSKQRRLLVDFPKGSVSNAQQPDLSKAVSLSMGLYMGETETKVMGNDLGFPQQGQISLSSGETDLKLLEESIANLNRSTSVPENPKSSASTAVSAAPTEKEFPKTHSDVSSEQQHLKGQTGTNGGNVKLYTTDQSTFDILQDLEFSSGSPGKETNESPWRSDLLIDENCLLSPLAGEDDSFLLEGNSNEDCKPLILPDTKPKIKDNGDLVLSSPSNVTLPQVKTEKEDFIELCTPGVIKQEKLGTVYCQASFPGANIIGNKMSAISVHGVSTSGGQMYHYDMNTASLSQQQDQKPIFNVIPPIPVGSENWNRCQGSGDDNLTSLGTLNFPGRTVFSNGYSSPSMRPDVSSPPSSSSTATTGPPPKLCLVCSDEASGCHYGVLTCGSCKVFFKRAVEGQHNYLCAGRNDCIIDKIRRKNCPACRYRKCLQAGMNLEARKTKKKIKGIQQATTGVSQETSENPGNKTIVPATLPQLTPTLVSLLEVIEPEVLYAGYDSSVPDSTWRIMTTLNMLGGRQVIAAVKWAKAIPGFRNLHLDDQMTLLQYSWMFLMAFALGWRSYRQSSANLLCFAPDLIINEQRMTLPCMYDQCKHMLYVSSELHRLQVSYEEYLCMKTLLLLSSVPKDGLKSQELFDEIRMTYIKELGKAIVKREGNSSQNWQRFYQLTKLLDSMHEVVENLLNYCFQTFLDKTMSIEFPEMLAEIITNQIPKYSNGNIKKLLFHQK
Method in brief: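 Translocation of GR-ED fusion to nuclear EA restores b-gal, read by luminescence after 1 h room-temperature detection. Engineered CHO-K1 biosensor cells, 1,000/well, exposed 2 h at 37 C to titrations up to 46 uM final.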

[6] = target: Mitogen-activated protein kinase 10 (Mus musculus) (UniProt Q61831); experiment: JNK3 AlphaScreen Assay (AID 530);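 note: kinase came from lysate of stimulated human HepG2 cells; signal reports phosphorylation of biotinylated GST-cJun 1-79 at Ser73 with 10 µM ATP; % is set by controls: 0 for no effect and ±100 for the full control effect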
Method in brief: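 Kinase buffer: 20 mM Tris-HCl pH 7.6, 10 mM MgCl2, 1 mM DTT, 0.1 mM Na3VO4, 0.01% Tween-20; ATP 10 uM. Substrate biotin-GST-cJun(1-79), enzyme from activated HepG2 lysates. Detection by Ser73 phospho-antibody AlphaScreen.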

[7] = target: Cytochrome P450 3A4 (Homo sapiens) (UniProt P08684); experiment: qHTS Assay for Activators of Cytochrome P450 3A4 (AID 885; active = well fitted curve in the direction sought with a large enough effect; an effect the other way counts as inactive or inconclusive; note: nearly all actives have a fitted effect of over 65% in size)
Sequence of Cytochrome P450 3A4 (Homo sapiens) (P08684 whole entry, looked up): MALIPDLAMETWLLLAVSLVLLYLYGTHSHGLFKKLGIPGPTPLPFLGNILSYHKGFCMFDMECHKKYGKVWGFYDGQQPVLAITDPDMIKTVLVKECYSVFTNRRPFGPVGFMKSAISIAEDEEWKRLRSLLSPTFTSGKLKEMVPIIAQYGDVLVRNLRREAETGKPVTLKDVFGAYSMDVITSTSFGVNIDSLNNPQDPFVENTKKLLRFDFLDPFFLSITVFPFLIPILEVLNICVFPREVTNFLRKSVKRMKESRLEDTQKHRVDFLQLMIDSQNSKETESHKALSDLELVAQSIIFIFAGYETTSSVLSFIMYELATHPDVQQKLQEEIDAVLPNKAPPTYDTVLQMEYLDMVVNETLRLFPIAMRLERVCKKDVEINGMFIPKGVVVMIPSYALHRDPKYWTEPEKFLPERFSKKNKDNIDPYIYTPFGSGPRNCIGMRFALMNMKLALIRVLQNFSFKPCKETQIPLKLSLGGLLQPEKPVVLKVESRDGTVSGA
Method in brief: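 Using 20nM recombinant human CYP3A4 in potassium phosphate (200mM), substrate Luciferin-PPXE at 25uM, luminescent luciferin detection followed a 60-min RT NADPH reaction; data scaled to 57 uM ketoconazole.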

[8] = qHTS Assay for Lipid Storage Modulators (AID 1519; calls by dose curve); conditions: Drosophila S3 cells, BODIPY lipid droplet/cell ratio, laser cytometry, cells loaded with oleic acid; for activity change, negative = inhibition: at 57.5 µM (top of the series)
Method in brief: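 Cells seeded at 5,000 per well were treated with compounds over a concentration series and loaded with oleic acid (400 uM, as added). Lipid droplet fluorescence (488 nm excitation, 500-530 nm channel) was read by laser-scanning cytometry and normalized to 20 uM Triacsin C.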

[9] = Primary qHTS for small molecule stabilizers of the endoplasmic reticulum resident proteome: Secreted ER Calcium Modulated Protein (SERCaMP) assay (AID 1508630; active = well fitted curve in the direction sought with a large enough effect; an effect the other way counts as inactive or inconclusive; note: % is set by controls: 0 for no effect and ±100 for the full control effect)
Method in brief: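 The SH-SY5Y reporter protocol was run at 3 concentrations up to 38.3 uM (primary) or 11 concentrations (follow-up): 16 h compound, 100 nM thapsigargin for 4 h, then extracellular luciferase luminescence.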

[10] = target: 3',5'-cyclic-AMP phosphodiesterase 4B (Homo sapiens) (UniProt Q07343); experiment: qHTS Assay for Inhibitors of PDE-IV (AID 607; active = well fitted activation curve with a large enough effect in the main read-out, with a control signal flat, not every such curve was filed as active; note: % of control where 0% means no effect)
Sequence of 3',5'-cyclic-AMP phosphodiesterase 4B (Homo sapiens) (Q07343 whole entry, looked up): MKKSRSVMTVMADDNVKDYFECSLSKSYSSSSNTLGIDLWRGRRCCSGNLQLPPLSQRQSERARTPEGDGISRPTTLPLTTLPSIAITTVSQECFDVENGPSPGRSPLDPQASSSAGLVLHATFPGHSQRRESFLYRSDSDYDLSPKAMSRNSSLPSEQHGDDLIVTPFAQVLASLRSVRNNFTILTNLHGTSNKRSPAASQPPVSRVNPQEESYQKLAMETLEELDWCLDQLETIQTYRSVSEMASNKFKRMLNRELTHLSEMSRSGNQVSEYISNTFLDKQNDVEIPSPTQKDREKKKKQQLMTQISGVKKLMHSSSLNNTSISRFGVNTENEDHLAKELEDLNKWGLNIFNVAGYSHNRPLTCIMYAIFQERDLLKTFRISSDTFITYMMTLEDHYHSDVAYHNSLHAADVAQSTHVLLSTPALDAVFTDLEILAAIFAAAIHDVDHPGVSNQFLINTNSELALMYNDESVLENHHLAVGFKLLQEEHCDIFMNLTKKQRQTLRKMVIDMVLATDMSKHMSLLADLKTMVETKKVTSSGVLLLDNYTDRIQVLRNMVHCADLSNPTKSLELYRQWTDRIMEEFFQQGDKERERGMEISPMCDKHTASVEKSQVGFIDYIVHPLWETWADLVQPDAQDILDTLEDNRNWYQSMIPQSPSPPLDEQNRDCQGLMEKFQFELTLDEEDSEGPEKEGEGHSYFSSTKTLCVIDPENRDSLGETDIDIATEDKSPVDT
Method in brief: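 Live HEK293 cells with a modified cyclic nucleotide-gated (CNG) channel report intracellular cAMP via membrane-potential dye fluorescence (ex 535/em 590 nm). Endogenous PDE-IV was targeted. Compounds were tested at up to 22.9 uM final; RO 20-1724 100 uM served as control.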

[11] = target: Cytochrome P450 2C19 (Homo sapiens) (UniProt P33261); experiment: qHTS Assay for Inhibitors and Substrates of Cytochrome P450 2C19 (AID 899; active = well fitted curve in the direction sought with a large enough effect; an effect the other way counts as inactive or inconclusive; note: potency is the fitted concentration of half-maximal effect; nearly all actives have a fitted effect of over 60% in size)
Sequence of Cytochrome P450 2C19 (Homo sapiens) (P33261 whole entry, looked up): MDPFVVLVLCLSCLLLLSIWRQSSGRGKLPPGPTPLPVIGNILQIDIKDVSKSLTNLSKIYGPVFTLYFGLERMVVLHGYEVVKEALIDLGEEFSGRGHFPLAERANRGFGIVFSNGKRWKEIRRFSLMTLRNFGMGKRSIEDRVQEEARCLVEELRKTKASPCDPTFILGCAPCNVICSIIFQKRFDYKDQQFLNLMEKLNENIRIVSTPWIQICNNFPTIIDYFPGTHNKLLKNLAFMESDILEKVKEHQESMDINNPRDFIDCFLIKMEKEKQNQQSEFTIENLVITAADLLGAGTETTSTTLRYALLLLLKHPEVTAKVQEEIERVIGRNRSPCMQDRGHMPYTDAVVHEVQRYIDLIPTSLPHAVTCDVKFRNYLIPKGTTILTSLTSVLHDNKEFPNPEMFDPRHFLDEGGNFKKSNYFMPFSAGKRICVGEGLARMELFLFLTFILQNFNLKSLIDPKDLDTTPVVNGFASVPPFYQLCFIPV
Method in brief: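 5nM enzyme + 10uM Luciferin-H EGE (=KM), 50mM KPO4; cpd pin-transferred, 10 min 37C; NADPH regen, 60 min 37C; stopped w/ luciferin detection reagent, 20 min; luminescence. Normalized to 57uM ketoconazole (AC100).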

[12] = NFAT Signaling Pathway (AID 444); conditions: Jurkat NFAT-bla M1, carbachol, beta-lactamase ratio, 5 h; at 7.69 µM (top of the series)
Method in brief: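 Read-out: CCF4 FRET ratio (460 nm/530 nm) after 1 h RT dye loading, used for %activity and AC50 from titration series. Cells: Jurkat NFAT-β-lactamase/M1 line, treated with compound plus 1 uM carbachol for 5 h, 37 °C.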

[13] = target: Glucocorticoid receptor (Homo sapiens) (UniProt P04150); experiment: GR-GFP Redistribution (AID 450;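 active = compounds whose dose series gives a full or clear partial fitted curve of increased nuclear translocation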; note: potency is the fitted concentration of half-maximal effect); conditions: U2OS GR-GFP nuclear translocation, laser cytometry, 2 h
[14] = target: Cytochrome P450 3A4 (Homo sapiens) (UniProt P08684); experiment: qHTS Assay for Inhibitors and Substrates of Cytochrome P450 3A4 (AID 884; active = well fitted curve in the direction sought with a large enough effect; an effect the other way counts as inactive or inconclusive; note: nearly all actives have a fitted effect of over 50% in size; note: potency is the fitted concentration of half-maximal effect)
Method in brief: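 Luminescent readout of luciferin produced by CYP3A4 (20 nM) dealkylation of Luciferin-PPXE, 25 uM (its KM). NADPH-driven reaction ran 60 min at RT after 10 min compound preincubation; data scaled to 57 uM ketoconazole as 100% inhibition.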

[15] = Confirmation and Secondary Assay for Modulators of Hemoglobin Beta Chain Splicing at IVS2 654 locus (AID 910; active = well fitted curve in the direction sought with a large enough effect; an effect the other way counts as inactive or inconclusive;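 note: HeLa cells stably carrying EGFP split by mutant beta-globin IVS2-654 intron; per-well total GFP intensity by laser scanning cytometry after 2-day treatment; % of control where 0% means no effect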)
Method in brief: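 Readout: per-well total peak green fluorescence (488 nm ex, 500–520 nm em) from objects 5–250 µm, reflecting correct splicing of an EGFP-654 reporter. Compounds were applied for 2 days at 37 °C to overnight-plated HeLa EGFP-654 cells; controls were DMSO and 500 nM IVS2-654 PNA.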

[16] = target: Ubiquitin carboxyl-terminal hydrolase 1 (Homo sapiens) (UniProt O94782); experiment: Inhibitors of USP1/UAF1: Pilot qHTS (AID 504865; active = well fitted curve in the direction sought with a large enough effect; an effect the other way counts as inactive or inconclusive;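 note: rhodamine fluorescence freed from ubiquitin-rhodamine substrate followed over time; top concentration of the series differs between compounds; % is set by controls: 0 for no effect and ±100 for the full control effect; nearly all actives have a fitted effect of over 35% in size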)
Sequence of Ubiquitin carboxyl-terminal hydrolase 1 (Homo sapiens) (O94782 whole entry, looked up): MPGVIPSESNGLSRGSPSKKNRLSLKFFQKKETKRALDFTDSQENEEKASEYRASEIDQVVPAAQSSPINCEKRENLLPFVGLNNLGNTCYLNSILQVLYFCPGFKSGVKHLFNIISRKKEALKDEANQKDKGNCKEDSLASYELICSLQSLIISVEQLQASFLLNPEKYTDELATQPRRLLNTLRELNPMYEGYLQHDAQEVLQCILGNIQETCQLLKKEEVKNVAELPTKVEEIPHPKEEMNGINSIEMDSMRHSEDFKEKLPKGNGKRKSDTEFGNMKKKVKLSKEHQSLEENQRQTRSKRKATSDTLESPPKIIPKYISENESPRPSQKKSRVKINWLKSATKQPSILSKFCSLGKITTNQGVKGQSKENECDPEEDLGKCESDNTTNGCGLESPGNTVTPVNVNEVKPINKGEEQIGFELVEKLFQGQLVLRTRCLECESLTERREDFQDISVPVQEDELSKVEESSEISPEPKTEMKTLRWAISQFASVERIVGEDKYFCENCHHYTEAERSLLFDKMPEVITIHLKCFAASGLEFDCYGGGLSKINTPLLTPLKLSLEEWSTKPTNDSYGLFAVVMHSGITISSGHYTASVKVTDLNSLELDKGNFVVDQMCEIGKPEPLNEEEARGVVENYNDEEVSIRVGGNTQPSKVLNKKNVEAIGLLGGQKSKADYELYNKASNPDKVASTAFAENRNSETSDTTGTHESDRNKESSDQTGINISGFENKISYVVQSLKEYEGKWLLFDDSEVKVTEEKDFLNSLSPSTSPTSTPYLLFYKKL
Method in brief: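 USP1/UAF1 complex at 1 nM preincubated 15 min at room temperature with compound, then Ub-Rho substrate added at 150 nM final. Fluorescence (480/540 nm) read kinetically in 50 mM HEPES pH 7.8, 0.5 mM EDTA, 1 mM TCEP, 0.1 mg/ml BSA, 0.01% Tween-20.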

[17] = qHTS Assay for Identification of Small Molecule Agonists for Hypoxia Response Element Signaling Pathway (AID 914; active = well fitted activation curve with a large enough effect in the signal ratio, with a control signal flat, not every such curve was filed as active; the % refers to the signal ratio; note: % of control where 0% means no effect); conditions: ME-180 (cervical carcinoma) HRE-bla reporter, beta-lactamase ratio, CoCl2, 17 h; activation: stronger effect = higher value
Method in brief: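 Compounds in a titration series were added to ME-180 reporter cells alongside an EC50 level of CoCl2. After 17 hours, beta-lactamase activity was read as the 460nm/530nm emission ratio of CCF4, giving AC50 values.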

[18] = measured here: cell count channel max response
[19] = measured here: lipid channel max response

N#Cc1ccc(CN2CCCC3(CCN(C(=O)Oc4ccccc4)CC3)C2)cc1
inactive: Potency [1] > 11.4 µM | outcome [2] | Potency [3] | outcome [4] | Potency [5] > 46 µM | outcome [6] | Potency [7] | activity change, negative = inhibition [8] 1.3% | outcome [9]
16.3%: max response [8, 19]
11.6%: max response [8, 18]

CN1CCC2(CC1)CCN(C(=O)Oc1ccccc1)CC2
inactive: Potency [1] > 11.4 µM | outcome [2] | Potency [3] | outcome [4] | Potency [5] > 46 µM | Potency [10] | activity change, negative = inhibition [8] 2.73% | outcome [9]
7.31%: max response [8, 19]
2.61%: max response [8, 18]

Cc1noc(C)c1C(=O)N1CCC2(CCCN(CC(C)C)C2)CC1
-5.22%: max response [8, 18]
-1.22%: max response [8, 19]
inactive: Potency [1] > 11.4 µM | outcome [2] | Potency [3] | outcome [4] | Potency [5] > 46 µM | outcome [6] | Potency [10] | activity change, negative = inhibition [8] 1.67% | outcome [9]

c1ccc(CN2CCC3(CCNCC3)CC2)cc1
inactive: Potency [1] > 11.4 µM | outcome [2] | Potency [3] | outcome [4] | Potency [5] > 46 µM | outcome [6] | Potency [10] | activity change, negative = inhibition [8] 1.99% | outcome [9]
22.2%: max response [8, 18]
active: Potency [11] 5.01 µM
27.4%: max response [8, 19]

Cc1ccccc1-c1cncnc1NCCc1cnc[nH]1
active: Potency [3] 5.01 µM | Potency [14] 0.631 µM | Potency [11] 0.0501 µM
inactive: Potency [1] > 11.4 µM | outcome [2] | activity change, negative = inhibition [12] -8.8% | outcome [4] | Potency [13] > 46 µM | Potency [5] > 46 µM | outcome [6] | Potency [10] | Potency [7] | Potency [15] | activity change, negative = inhibition [8] 6.91% | Potency [16] | outcome [9]
17.7%: max response [8, 19]
9.82%: max response [8, 18]

O=C(Nc1ccccc1)N1CC2(CCN(C(=O)Oc3ccccc3)CC2)C1
inactive: Potency [1] > 11.4 µM | outcome [2] | activity change, negative = inhibition [12] 23.8% | outcome [4] | Potency [5] > 46 µM | outcome [6] | Potency [10] | Potency [14] | activation [17] -6.7% | activity change, negative = inhibition [8] 7.64% | outcome [9]
22.2%: max response [8, 19]
9.38%: max response [8, 18]
active: Potency [3] 20 µM

C[C@@H]1O[C@@H](O[C@H]2CC[C@]3(C=O)C4CC[C@]5(C)[C@@H](C6=CC(=O)OC6)CC[C@]5(O)[C@@H]4CC[C@]3(O)C2)[C@H](O)[C@H](O)[C@H]1O (some centres not stated)
inactive: outcome [9]
